Numbering of substitutions follows the chain as printed.
Assays:
Experiment in all cases: yeast three-hybrid, YBZ-1, SC-Leu-His + 0.5 mM 3-AT, 4 days
Settings in all cases: tags: N-Gal4 AD-HA kept; label: inside an RPR1-promoter hybrid RNA with tandem MS2 sites; ssRNA
[1] = biological target: PUM1 PUF domain R3-EYE (Homo sapiens, UniProt Q14671 828-1176, C935E;R936Y;Q939E)
Outline: (§1)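 The interaction score is the log change in how often each variant appears, from input to selection. Frequencies came from PCR-amplified, Illumina-sequenced repeat regions of Pumilio-1 PUF domain libraries grown in strain YBZ-1 (LexA–MS2 coat fusion, HIS3 reporter) alongside matching RNA elements. Input plates were SC-Leu and selection plates were SC-Leu-His + 0.5 mM 3-AT, each for four days, and the log2 calculation used a pseudocount of 1 where a variant was absent.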

[2] = biological target: PUM1 PUF domain R7-RPQ (Homo sapiens, UniProt Q14671 828-1176, S1079R;N1080P;E1083Q)
Outline: as §1

[3] = biological target: T1, PUM1 PUF domain R6-RWV (Homo sapiens, UniProt Q14671 828-1176, N1043R;Y1044W;Q1047V)
T1 sequence: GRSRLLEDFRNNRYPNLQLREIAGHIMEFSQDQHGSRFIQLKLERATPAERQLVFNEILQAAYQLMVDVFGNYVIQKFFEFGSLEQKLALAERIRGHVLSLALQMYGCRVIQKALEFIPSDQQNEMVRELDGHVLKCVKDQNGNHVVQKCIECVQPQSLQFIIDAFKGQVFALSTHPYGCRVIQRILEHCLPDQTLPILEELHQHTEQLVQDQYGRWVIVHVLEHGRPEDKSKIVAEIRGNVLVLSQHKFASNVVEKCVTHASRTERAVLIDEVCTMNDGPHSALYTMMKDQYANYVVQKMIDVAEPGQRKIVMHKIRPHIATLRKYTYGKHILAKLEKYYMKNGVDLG
Outline: as §1

[4] = biological target: T2, PUM1 PUF domain R6-YRS (Homo sapiens, UniProt Q14671 828-1176, N1043Y;Y1044R;Q1047S)
T2 sequence: T1 sequence with R216Y, W217R, V220S
Outline: as §1

[5] = biological target: PUM1 PUF domain R4-GNS (Homo sapiens, UniProt Q14671 828-1176, N971G;H972N;Q975S)
Outline: as §1

[6] = biological target: PUM1 PUF domain R4-MNG (Homo sapiens, UniProt Q14671 828-1176, N971M;H972N;Q975G)
Chain of PUM1 PUF domain R4-MNG (Q14671 828-1176 N971M/H972N/Q975G): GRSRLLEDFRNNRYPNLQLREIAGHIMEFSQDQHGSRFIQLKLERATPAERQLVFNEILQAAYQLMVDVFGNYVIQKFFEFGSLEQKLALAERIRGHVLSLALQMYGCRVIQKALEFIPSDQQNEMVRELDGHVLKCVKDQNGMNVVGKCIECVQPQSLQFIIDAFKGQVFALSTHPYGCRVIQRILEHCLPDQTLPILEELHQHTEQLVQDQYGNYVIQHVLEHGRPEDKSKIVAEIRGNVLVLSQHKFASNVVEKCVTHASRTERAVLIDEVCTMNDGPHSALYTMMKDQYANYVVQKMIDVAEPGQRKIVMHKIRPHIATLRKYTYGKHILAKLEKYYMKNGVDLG
Outline: as §1

[7] = biological target: PUM1 PUF domain R3-FRP (Homo sapiens, UniProt Q14671 828-1176, C935F;Q939P)
Outline: as §1

[8] = biological target: PUM1 PUF domain R4-EPG (Homo sapiens, UniProt Q14671 828-1176, N971E;H972P;Q975G)
Outline: as §1

[9] = biological target: PUM1 PUF domain R4-SPV (Homo sapiens, UniProt Q14671 828-1176, N971S;H972P;Q975V)
Outline: as §1

[10] = biological target: PUM1 PUF domain R4-VRG (Homo sapiens, UniProt Q14671 828-1176, N971V;H972R;Q975G)
Outline: as §1

[11] = biological target: PUM1 PUF domain R3-TYW (Homo sapiens, UniProt Q14671 828-1176, C935T;R936Y;Q939W)
Outline: as §1

[12] = biological target: PUM1 PUF domain R5-RYR (Homo sapiens, UniProt Q14671 828-1176, C1007R;R1008Y;Q1011R)
Outline: as §1

[13] = biological target: T3, PUM1 PUF domain R6-RWK (Homo sapiens, UniProt Q14671 828-1176, N1043R;Y1044W;Q1047K)
T3 sequence: T1 sequence with V220K
Outline: as §1

[14] = biological target: PUM1 PUF domain R5-KYV (Homo sapiens, UniProt Q14671 828-1176, C1007K;R1008Y;Q1011V)
Outline: as §1

[15] = biological target: PUM1 PUF domain R5-MHM (Homo sapiens, UniProt Q14671 828-1176, C1007M;R1008H;Q1011M)
Outline: as §1

[16] = biological target: PUM1 PUF domain R5-EVC (Homo sapiens, UniProt Q14671 828-1176, C1007E;R1008V;Q1011C)
Chain of PUM1 PUF domain R5-EVC (Q14671 828-1176 C1007E/R1008V/Q1011C): as the sequence (Q14671 828-1176 N971M/H972N/Q975G) above, with M144N, N145H, G148Q, C180E, R181V, Q184C counted along it
Outline: as §1

[17] = biological target: PUM1 PUF domain R5-NCR (Homo sapiens, UniProt Q14671 828-1176, C1007N;R1008C;Q1011R)
Outline: as §1

[18] = biological target: PUM1 PUF domain R1-GGE (Homo sapiens, UniProt Q14671 828-1176, S863G;R864G;Q867E)
Outline: as §1

[19] = biological target: PUM1 PUF domain R7-KYW (Homo sapiens, UniProt Q14671 828-1176, S1079K;N1080Y;E1083W)
Outline: as §1

[20] = biological target: PUM1 PUF domain R2-IWD (Homo sapiens, UniProt Q14671 828-1176, N899I;Y900W;Q903D)
Chain of PUM1 PUF domain R2-IWD (Q14671 828-1176 N899I/Y900W/Q903D): as the sequence (Q14671 828-1176 N971M/H972N/Q975G) above, with N72I, Y73W, Q76D, M144N, N145H, G148Q counted along it
Outline: as §1

Q: “GGCUAGAACUAGUGGAUCCCCCGGCGCCCGGCGGCUCGAGCCCGGGUAAGUGUAAUUAGUCUGCAUGCCGCCGGGCGCCAUGCCUGCAGGUCGACUCUAGAAAACAUG” was tested. Which binding signal [1] did it give?
A: 5.03 log2 enrichment (interaction score)

Q: Which binding signal [2] does the source give for “GGCUAGAACUAGUGGAUCCCCCGGCGCCCGGCGGCUCGAGCCCGGGUAAGUUUAAAUAGUCUGCAUGCCGCCGGGCGCCAUGCCUGCAGGUCGACUCUAGAAAACAUG” here?
A: 5.16 log2 enrichment (interaction score)

Q: “GGCUAGAACUAGUGGAUCCCCCGGCGCCCGGCGGCUCGAGCCCGGGUAAGUGAAAAUAGUCUGCAUGCCGCCGGGCGCCAUGCCUGCAGGUCGACUCUAGAAAACAUG” was tested. Which binding signal [3] did it give?
A: 2.99 log2 enrichment (interaction score)

Q: What about the binding signal [4] of the same sequence?
A: 3.7 log2 enrichment (interaction score)

Q: Which binding signal [5] does the source give for “GGCUAGAACUAGUGGAUCCCCCGGCGCCCGGCGGCUCGAGCCCGGGUAAGUGUACAUAGUCUGCAUGCCGCCGGGCGCCAUGCCUGCAGGUCGACUCUAGAAAACAUG” here?
A: 2.01 log2 enrichment (interaction score)

Q: And the binding signal [6]?
A: 2.1 log2 enrichment (interaction score)

Q: For “GGCUAGAACUAGUGGAUCCCCCGGCGCCCGGCGGCUCGAGCCCGGGUAAGUGUAAGUAGUCUGCAUGCCGCCGGGCGCCAUGCCUGCAGGUCGACUCUAGAAAACAUG”, which binding signal [7] is on record?
A: 2.47 log2 enrichment (interaction score)

Q: With “GGCUAGAACUAGUGGAUCCCCCGGCGCCCGGCGGCUCGAGCCCGGGUAAGUGUAUAUAGUCUGCAUGCCGCCGGGCGCCAUGCCUGCAGGUCGACUCUAGAAAACAUG” as the sequence, how does the binding signal [8] read?
A: 2.97 log2 enrichment (interaction score)

Q: What about the binding signal [5] of the same sequence?
A: 4.46 log2 enrichment (interaction score)

Q: What about the binding signal [9] of the same sequence?
A: 3.71 log2 enrichment (interaction score)

Q: For “GGCUAGAACUAGUGGAUCCCCCGGCGCCCGGCGGCUCGAGCCCGGGUAAGUGUAAAUAGUCUGCAUGCCGCCGGGCGCCAUGCCUGCAGGUCGACUCUAGAAAACAUG”, which binding signal [8] is on record?
A: 1.2 log2 enrichment (interaction score)

Q: What about the binding signal [5] of the same sequence?
A: 2.34 log2 enrichment (interaction score)

Q: And the binding signal [10]?
A: 4.34 log2 enrichment (interaction score)

Q: And the binding signal [3]?
A: 5.13 log2 enrichment (interaction score)

Q: What about the binding signal [11] of the same sequence?
A: 5.67 log2 enrichment (interaction score)

Q: What about the binding signal [9] of the same sequence?
A: 1.64 log2 enrichment (interaction score)

Q: And the binding signal [12]?
A: 2.49 log2 enrichment (interaction score)

Q: And the binding signal [13]?
A: 6.43 log2 enrichment (interaction score)

Q: And the binding signal [1]?
A: 2.67 log2 enrichment (interaction score)

Q: What about the binding signal [14] of the same sequence?
A: 4.2 log2 enrichment (interaction score)

Q: “GGCUAGAACUAGUGGAUCCCCCGGCGCCCGGCGGCUCGAGCCCGGGUAAGUGUGAAUAGUCUGCAUGCCGCCGGGCGCCAUGCCUGCAGGUCGACUCUAGAAAACAUG” was tested. Which binding signal [15] did it give?
A: 2.99 log2 enrichment (interaction score)

Q: What about the binding signal [16] of the same sequence?
A: 3.25 log2 enrichment (interaction score)

Q: What about the binding signal [12] of the same sequence?
A: 2.14 log2 enrichment (interaction score)

Q: How did the binding signal [17] turn out when “GGCUAGAACUAGUGGAUCCCCCGGCGCCCGGCGGCUCGAGCCCGGGUAAGUGUUAAUAGUCUGCAUGCCGCCGGGCGCCAUGCCUGCAGGUCGACUCUAGAAAACAUG” was run?
A: 4.23 log2 enrichment (interaction score)

Q: What about the binding signal [12] of the same sequence?
A: 4.47 log2 enrichment (interaction score)

Q: And the binding signal [14]?
A: 4.52 log2 enrichment (interaction score)

Q: For “GGCUAGAACUAGUGGAUCCCCCGGCGCCCGGCGGCUCGAGCCCGGGUAAGUGUAAAUGGUCUGCAUGCCGCCGGGCGCCAUGCCUGCAGGUCGACUCUAGAAAACAUG”, which binding signal [18] is on record?
A: 2.22 log2 enrichment (interaction score)

Q: For “GGCUAGAACUAGUGGAUCCCCCGGCGCCCGGCGGCUCGAGCCCGGGUAAGUCUAAAUAGUCUGCAUGCCGCCGGGCGCCAUGCCUGCAGGUCGACUCUAGAAAACAUG”, which binding signal [19] is on record?
A: 3.27 log2 enrichment (interaction score)

Q: What about the binding signal [2] of the same sequence?
A: 2.7 log2 enrichment (interaction score)

Q: Which results are given for “GGCUAGAACUAGUGGAUCCCCCGGCGCCCGGCGGCUCGAGCCCGGGUAAGUGUCAAUAGUCUGCAUGCCGCCGGGCGCCAUGCCUGCAGGUCGACUCUAGAAAACAUG”?
A: binding signal [17]: 1.7 log2 enrichment (interaction score); binding signal [12]: 4.57 log2 enrichment (interaction score); binding signal [14]: 5.44 log2 enrichment (interaction score)

Q: For “GGCUAGAACUAGUGGAUCCCCCGGCGCCCGGCGGCUCGAGCCCGGGUAAGUGUAAAAAGUCUGCAUGCCGCCGGGCGCCAUGCCUGCAGGUCGACUCUAGAAAACAUG”, which binding signal [20] is on record?
A: 2.12 log2 enrichment (interaction score)

From paper PMC8384837, “Expanding the binding specificity for RNA recognition by a PUF domain”
